# “And” between values parts separate entries of the source, which are not always exact repeats. Equal entries are not always repeated. Compounds without any hit were thinned out: in the full panel of roughly 83,000, 20% have a hit.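 How to read the values: 0–100, growth inhibition (40 = 60% inhibited); 0, no net growth; -100 to 0, cell death (-40 = 40% of starting cells died; -100 = all dead).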 A number with no mark means an inactive call. The source made the active and inactive calls. How the source made its calls: active means growth percent below 10; inactive means the rest.
# Test system: MDA-MB-468 breast
# Experiment: NCI-60 one-dose screen, 48 h (100 = growth as untreated, 0 = no growth, -100 = all killed)
# Settings: 10 µM unless noted
row,Compound,growth
1,CC1(C)c2[nH]c3ccccc3c2C[C@]2(C)[C@H]3C(=O)C=C4[C@@H]5C[C@@](C)(C(N)=O)CC[C@]5(C)CC[C@@]4(C)[C@]3(C)CC[C@@H]12,56.4%
2,NC(=NCc1ccccc1)C(N=Nc1ccccc1)C(=O)NCc1ccccc1 (stereo not given),55.3%
3,CCS/C(Nc1ccccc1)=C(\C#N)C(=O)Nc1ccc(OC)cc1,-2.63% (active)
4,CN1C(=O)/C(=C\c2c(Cl)cccc2Cl)c2ccccc21,37.7%
5,CC(Cc1cccc2ccccc12)C(N)=O (stereo not given),110%
6,COC(=O)c1c2c(c(C)[n+]([O-])c1C)C(=O)C(NCc1cccc(Cl)c1)=CC2=O,-26.3% (active)
7,O=C(/C=C1\C=CN(CCCCO)c2ccccc21)n1ccc2ccccc21,98%
8,Cc1csc(-c2ccc3c(c2)COC3(CCCN(C)C)c2ccc(F)cc2)c1 (stereo not given),31.1%
9,CCN(CC)S(=O)(=O)c1ccc(O)c(NC(=O)c2[nH]c(C)c(C(C)=O)c2CCc2ccc(Cl)cc2)c1,19.8%
10,O=C1/C(=C/c2ccccc2O)C(=S)SN1Cc1ccco1,64.7%
11,O=C1/C(=C/c2cccc3cnccc23)Cc2cc(F)ccc21,65.2%
12,Oc1[nH]c2ccccc2c1/C=c1/ccc2c(c1)N=C(c1cc(F)cc(F)c1)N=2,20.6%
13,CN1c2ccccc2C(C)(C)C12C=Cc1cc(O)ccc1O2 (stereo not given),4.08% (active)
14,CC(C)(C)c1cc(NC(=O)Nc2ccc(-c3cn4c(n3)sc3cc(OCCN5CCOCC5)ccc34)cc2)no1,12.4% and 30.6%
15,CCCCCCN(CCCCCC)CC(O)c1cccc2ccc(Cl)cc12 (stereo not given),87.6%
16,COc1cc(C(=O)O/N=C(\N)Cc2cccc3ccccc23)cc(OC)c1OC,-72.1% (active)
17,Cc1ccc(NC(=O)Cc2ccc(/C=C/C(=O)c3ncc[nH]3)cc2)cc1,-0.436% (active)
18,COc1cc2c(c(OC)c1OC)C(=O)CC(c1cccc(C(=O)Nc3ccc(Br)cc3)c1)O2 (stereo not given),30.5%
19,COc1ccc2cc(-c3nc(C)c(C(C)=O)c(-c4ccc(C)cc4)n3)ccc2c1,74.4%
20,COP(=O)(OC)C(C)(C)CC(=O)CC(C#N)(C#N)C(C#N)C#N,104%

row,Compound,growth
1,COc1ccc2nc3cc(Cl)ccc3c(N3CCN(c4ccnc(N5CCOCC5)n4)CC3)c2c1,-54.8% (active)
2,Cc1ccc(NC(=O)c2ccc(CN3CCN(C)CC3)c(C(F)(F)F)c2)cc1Oc1ccc(-c2[nH]nc3ncnc(N)c23)cc1,117%
3,Cc1ccc2c(c1)C(=O)/C(=C/c1ncc([N+](=O)[O-])n1C)O2,52.4%
4,Oc1ccc2ccccc2c1C1NN=C(c2ccccc2)S1 (stereo not given),3.89% (active)
5,CCCCCCCSc1ncnc2[nH]ncc12,68.8%
6,C[n+]1ccc(CCc2c[nH]c3ccccc23)cc1,14.4%
7,O=C1c2ccccc2C(=O)c2c1c(C(=O)NCc1ccccc1)c1ccccn21,101%
8,CN1CCN(C(=S)SCCCCOc2cc(=O)oc3ccccc23)CC1,56.3%
9,CC(C)=CCc1cc(O)c(O)c2oc3cc(O)cc(O)c3c(=O)c12,123%
10,CC(=O)Nc1ccc(S(=O)(=O)N2C(=O)CCC2C(=O)Nc2ccc(Br)cc2)cc1 (stereo not given),20.6%
11,CN(C)c1ccc(/C=C\c2ccnc3ccccc23)cc1,31.2%
12,O=C1COCCN1c1ccc(NCc2cn(Cc3ccccc3)c3ccccc23)cc1,-76% (active)
13,C=CCNc1ccc2c3c(cccc13)C(=O)N(N1C(=O)c3cccc4cccc(c34)C1=O)C2=O,101%
14,COc1ccc(-c2cc(/C=C3\C(=O)Nc4cc(Cl)ccc43)[nH]n2)cc1OC,65.5%
15,O=C(Nc1cnc(C(F)(F)F)cn1)c1cc(Cl)ccc1O,-0.82% (active)
16,CCCn1cnc2c(c1=N)C(c1ccc(OC)cc1)c1sc3c(C)cccc3c1O2 (stereo not given),50%
17,Nc1nc(Cn2c(-c3nonc3N)nc3ccccc32)nc(N2CCCCC2)n1,72.8%
18,CCCCCCCCCCn1cc[n+](C)c1,-42.1% (active)
19,Cc1ccc(Cc2ccc(C)cc2)cc1,96.8%
20,CCCN1CCN(c2ccc3nc(-c4ccc5nc(-c6cc(OC)c(OC)c(OC)c6)[nH]c5c4)[nH]c3c2)CC1,47.1%

# Source: PubChem BioAssay (NCI)
